Data on 41 compounds can be found in PubChem BioAssay AID1224903 (Bradner/Qi Labs at DFCI, 2016).

Out of some 66,000 compounds screened, about 720 (1.1%) were called active. Cut-off read from the data, not from the text of the source: active = normalised signal below about 0.5; inactive = the rest, inconclusive results apart. The sample as a whole holds a higher share of actives than the screen did.

Sequence of Chromobox protein homolog 7 (Homo sapiens) (O95931 whole entry, looked up): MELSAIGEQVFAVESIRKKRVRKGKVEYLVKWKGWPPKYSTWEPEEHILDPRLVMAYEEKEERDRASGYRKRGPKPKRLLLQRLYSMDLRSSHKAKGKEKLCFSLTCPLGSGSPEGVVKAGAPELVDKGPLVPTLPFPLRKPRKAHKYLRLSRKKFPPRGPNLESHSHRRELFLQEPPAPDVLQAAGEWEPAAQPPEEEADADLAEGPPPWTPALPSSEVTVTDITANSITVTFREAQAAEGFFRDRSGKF

This assay addresses Chromobox protein homolog 7 (Homo sapiens) (UniProt O95931). The assay can be described thus: blockers of CBX7 binding to H3K27me3 peptide – biochemical, AlphaScreen, primary screen (AID 1224903). The settings on record: AlphaScreen His6-CBX7 / biotin-H3K27me3 peptide binding, stronger effect = lower value; z-score: measured here: z-score of CBX7 signal.
Regarding `CCOc1ccc(-n2ccnc2SCC(=O)Nc2ccccc2F)cc1`, the normalised signal (fraction of DMSO) was 0.617 (inactive) and the z-score was determined as -0.508.

Turning to `CC1CCCCN1CCCNC(=O)C1CCC(=O)N1C1CCCC1` (configuration not stated), the normalised signal (fraction of DMSO) is 1.05 (inactive) and the z-score was 1.64.

As for `O=C(NCCCc1ccccc1)c1ccc2c(c1)N(Cc1ccccc1)CCS2`, the normalised signal (fraction of DMSO) is 0.992 (inactive) and the z-score was determined as -0.011.

As for `Cc1ccc(C2CC(c3ccc(C)cc3)n3ncnc3N2)cc1` (configuration not stated), the normalised signal (fraction of DMSO) was 1.02 (inactive) and the z-score was determined as 0.839.

Take `COc1cc(Cl)c(C)cc1NC(=O)c1n[nH]c(=O)c2ccccc12`: the normalised signal (fraction of DMSO) is 1.01 (inactive) and the z-score is 0.38.

As to `CCOC(=O)CNC(=O)c1cc2c(n(-c3ccc(C)cc3)c1=O)CCCC2=O`, the normalised signal (fraction of DMSO) was 1.19 (inactive) and the z-score turned out to be 0.796.

As for `CN(CC(=O)NCCc1ccccc1)S(=O)(=O)c1cnc[nH]1`, the normalised signal (fraction of DMSO) is 1.26 (inactive) and the z-score was determined as 2.17.

For the compound `CCOC(=O)c1ccc(NC(=O)c2c(NCc3cccs3)sc3c2CCCC3)cc1`, the normalised signal (fraction of DMSO) is 0.674 (inactive) and the z-score was -4.57.

Turning to `CCN(CCNC(=O)Cn1nc(-c2ccc(Cl)cc2)ccc1=O)c1ccccc1`, the normalised signal (fraction of DMSO) was 0.859 (inactive) and the z-score was -7.3.

On to `O=C(NC1CCCC1)c1nn2c(C(F)(F)F)cc(-c3ccc(F)cc3)nc2c1Cl`, for which the normalised signal (fraction of DMSO) was 1.08 (inactive) and the z-score is 0.569.

As to `Cc1ccc(C(C)C)c(OCc2nnc(NC(=O)c3ccc(Br)cc3)s2)c1`, the normalised signal (fraction of DMSO) is 1.06 (inactive) and the z-score came out at 0.262.

Turning to `CC(C)NC(=O)c1ccc2nc(-c3ccccc3)c(-c3ccccc3)nc2c1`, the normalised signal (fraction of DMSO) is 1.07 (inactive) and the z-score was determined as 0.662.

On to `Cc1ccc(-c2nc(-c3ccccc3Cl)no2)cc1`, for which the normalised signal (fraction of DMSO) was 1.16 (inactive) and the z-score was 1.59.

In the case of `COc1ccccc1NC(=O)c1c(NCc2ccncc2)sc2c1CCCC2`, the normalised signal (fraction of DMSO) was 0.583 (inactive) and the z-score was -5.84.

Take `COc1cc(-c2nc(-c3ccccc3)c(-c3ccccc3)[nH]2)ccc1OCC(=O)O`: the normalised signal (fraction of DMSO) was 0.774 (inactive) and the z-score was determined as -0.891.

For `Cc1ccc(NC(=O)c2cc(C)nn2-c2ccccc2)c(C)c1`, the normalised signal (fraction of DMSO) is 1.04 (inactive) and the z-score amounted to 1.18.

Turning to `Cc1ccc(NC(=O)Cn2cnc3sc(C(=O)Nc4ccc(F)cc4)c(C)c3c2=O)cc1Cl`, the normalised signal (fraction of DMSO) was 1.09 (inactive) and the z-score was 2.71.

`COc1ccc(OCc2nc(C#N)c(N(C)Cc3ccccc3)o2)cc1`: the normalised signal (fraction of DMSO) is 0.575 (inactive) and the z-score came to -2.65.

On to `COc1ccc(S(=O)(=O)NCCc2c(C)[nH]c3ccc(C)cc23)cc1C`, for which the normalised signal (fraction of DMSO) was 0.907 (inactive) and the z-score is -1.43.

With `CC(=O)Nc1ncc2c(n1)CC(c1cccs1)CC2=O` (configuration not stated), the normalised signal (fraction of DMSO) was 0.997 (inactive) and the z-score came out at -0.0863.

Take `O=C(CCCN1C(=O)CSc2ncccc21)NC1CCN(Cc2ccccc2)CC1`: the normalised signal (fraction of DMSO) is 1.02 (inactive) and the z-score is 0.27.

In the case of `COc1ccc(Nc2cc(C(=O)NC3CC3)c3ccccc3n2)c(OC)c1`, the normalised signal (fraction of DMSO) was 0.865 (inactive) and the z-score is -2.17.

Regarding `CCN1CCN(c2ccc(Nc3nc(-c4ccccc4)c4cc(Cl)ccc4n3)cc2)CC1`, the normalised signal (fraction of DMSO) was 0.231 (active) and the z-score was -24.9.

As for `COc1ccc(OC)c(-c2nnc(SCC(=O)Nc3cc(C)on3)o2)c1`, the normalised signal (fraction of DMSO) is 0.264 (active) and the z-score was -15.1.

Turning to `Cc1ccc(-c2nc3c(C)cccn3c2Nc2ccc3c(c2)OCCO3)cc1`, the normalised signal (fraction of DMSO) is 0.63 (inactive) and the z-score was -13.9.

With `CCc1cc(C)cc(OCC(O)Cn2cnc3ccccc32)c1` (configuration not stated), the normalised signal (fraction of DMSO) was 0.88 (inactive) and the z-score was determined as -3.02.

`CCc1c(-c2ccccc2)nc2ccccc2c1C(=O)NCC1COc2ccccc2O1` (configuration not stated): the normalised signal (fraction of DMSO) is 0.762 (inactive) and the z-score was -0.941.

In the case of `CCOC(=O)c1cccc(NC(=O)Cn2nc(Cc3ccncc3)c3ccccc3c2=O)c1`, the normalised signal (fraction of DMSO) was 0.996 (inactive) and the z-score is -0.0743.

As to `O=C(Nc1ccccc1F)c1cc2c(s1)-c1ccccc1OC2`, the normalised signal (fraction of DMSO) is 1.53 (inactive) and the z-score is 15.1.

In the case of `CC(=O)Nc1ccc(S(=O)(=O)NCc2ccc(C(=O)NCCc3ccc(C)cc3)cc2)cc1`, the normalised signal (fraction of DMSO) was 1.42 (inactive) and the z-score was 1.84.

`O=C(NCCCc1nc2ccccc2n1Cc1ccccc1F)c1ccc(F)cc1`: the normalised signal (fraction of DMSO) was 0.957 (inactive) and the z-score is -1.01.

As for `CC(=O)Oc1ccc(C2CC(=O)Nc3cc4c(cc32)OCO4)cc1` (configuration not stated), the normalised signal (fraction of DMSO) was 0.988 (inactive) and the z-score is -0.494.

As for `CC1(C)CC(=O)c2cc(OCC(=O)NCCCN3CCCC3)ccc2O1`, the normalised signal (fraction of DMSO) was 0.509 (inactive) and the z-score is -9.7.

Take `COCCNC(=O)c1ccc2c(c1)N=C(C)c1cc(Br)ccc1S2`: the normalised signal (fraction of DMSO) is 0.995 (inactive) and the z-score was -0.23.

On to `COc1ccc(-c2nc(-c3ccc(F)cc3)c(-c3ccc(F)cc3)[nH]2)cc1OC`, for which the normalised signal (fraction of DMSO) is 0.322 (active) and the z-score was -13.4.

As to `Cc1ccc(C(=O)CN2C3=NCCN3c3ccccc32)cc1`, the normalised signal (fraction of DMSO) is 0.994 (inactive) and the z-score is -0.186.

Regarding `Fc1ccc(-c2cc(C(F)(F)F)nc(NCc3ccc(Cl)cc3)n2)cc1`, the normalised signal (fraction of DMSO) is 1.25 (inactive) and the z-score came out at 2.79.

Take `Cc1ccc(NC(=O)CCc2nnc3ccc(NCc4ccccc4Cl)nn23)cc1`: the normalised signal (fraction of DMSO) is 0.916 (inactive) and the z-score was -2.3.

On to `COc1cccc(-n2ccnc2SCC(=O)Nc2ccc(OC(F)(F)F)cc2)c1`, for which the normalised signal (fraction of DMSO) was 0.995 (inactive) and the z-score was found to be -0.0932.

`CCOc1ccc(-n2ccnc2SCC(=O)Nc2cccc(Cl)c2)cc1`: the normalised signal (fraction of DMSO) was 0.445 (active) and the z-score was -0.736.

Consider `CCOC(=O)c1cnc2cc(Cl)c(OC)cc2c1Nc1ccc(C(F)(F)F)cc1`, for which the normalised signal (fraction of DMSO) is 0.983 (inactive) and the z-score is -0.244.
